The whole screen tested about 13,000 compounds, of which about 3,200 (25%) showed an effect of 50% or more. This is one part of the list.
test system: P. falciparum stage V gametocytes; design: BacTiter-Glo ATP luminescence viability of purified stage V gametocytes in 384-well plates, per cent inhibition versus DMSO; settings: 48 h, 5 µM; inhibitor

Compared with `O=C(NCC1CCC(CNCCc2ccccc2)CC1)Nc1ccc(Cl)c(Cl)c1` (stereo not shown) [TCMDC-140704], `O=C(/C=C/c1ccc(Cl)c(Cl)c1)NCCCCCCN1CCCN(C(=O)Nc2cccc(Cl)c2)CC1` [TCMDC-135939] is lower in “% Inhibition” value: -8.295% for the first, -30.78% for the second.

Going from `CCCCCc1cc(O)c2c3c(c(=O)oc2c1)CN(C)CC3` [TCMDC-124170] to `CCCCCC(C)C(C)c1cc(O)c2c(c1)OC(C)(C)CC2(O)c1ccccn1` (stereo not shown) [TCMDC-131713], the “% Inhibition” value falls from 9.829% to -6.865%.

Going from `CC(=O)Nc1csc(-c2cnc(/C=C(\C)C[C@@H]3OC[C@H](C[C@@H]4O[C@H]4[C@@H](C)[C@H](C)O)[C@@H](O)[C@H]3O)o2)c1` [TCMDC-131575] to `CCCCCN1CCC(NC(=O)c2ccc(C(=O)Nc3ccc(C(C)C)cc3)cc2)CC1` [TCMDC-136751], the “% Inhibition” value rises from 0.669% to 8.673%.

First: COc1cccc(NC(=O)NC2CCN(c3ccnc(Nc4cc(OC)c(OC)c(OC)c4)n3)C2)c1 (stereo not shown) [TCMDC-133627]
Second: CC(=O)NCCNc1nccc(N2CCc3ncnc(Nc4ccc(OCc5cccc(F)c5)c(Cl)c4)c3C2)n1 [TCMDC-135392]
The “% Inhibition” value of the first is lower: -76.2% for the first, 4.041% for the second.

Compared with `CN(C)C(=S)N=Nc1c(O)[nH]c2ccccc12` [TCMDC-124262], `CC(C)(C)Oc1ccc(NC(=O)c2ccccc2O)cc1` [TCMDC-137700] is higher in “% Inhibition” value: -39.06% for the first, 29.92% for the second.

Compared with `COc1cc(NC(=O)/C=C/c2ccccc2OC(F)(F)F)cc(OCCN2CCC(O)(c3ccccc3)CC2)c1` [TCMDC-140935], `COc1cc(-c2ccccc2)ccc1C(=O)Nc1ccc2c(c1)N(C)CCC2` [TCMDC-141219] is lower in “% Inhibition” value: -5.416% for the first, -85.17% for the second.

Compared with `COc1ccc(C2CCN(CCN3CCC(NC(=O)c4cccc(-c5ccncc5)c4)CC3)CC2)c(OC)c1` [TCMDC-135431], `COc1ccc(Nc2nc(NC3CCN(Cc4ccccc4)CC3)cc(-c3ccncc3)n2)cc1` [TCMDC-134021] is lower in “% Inhibition” value: -2.358% for the first, -30.5% for the second.

Going from `COc1cc(NC(=O)c2sc(-c3ccc(Cl)cc3)cc2NC(=O)CN2CC[C@@H](O)C2)ccc1OCCN1CCCC1` [TCMDC-135380] to `COc1cc(NC(=O)c2sc(-c3ccc(Cl)cc3)cc2NC(=O)CN2CCCC2)ccc1OCCN1CCCC1` [TCMDC-135381], the “% Inhibition” value falls from 114.3% to -9.57%.

First: COc1ccc(CCCON2C(N)=NC(N)=NC2(C)C)cc1 [TCMDC-131693]
Second: COc1ccccc1N(C)CCNc1cc(C)nc(Nc2ccc(C)cc2)n1 [TCMDC-133456]
The “% Inhibition” value of the first is higher: 15.23% for the first, -44.09% for the second.

First: O=C(NCCCCN1CCC(c2ccc(OC(F)(F)F)cc2)CC1)c1ccc(NC(=O)c2ccc(Cl)cc2)cc1 [TCMDC-138327]
Second: O=C(NCCCCN1CCC(c2ccc(Br)cc2)CC1)c1ccc(NC(=O)c2ccc(Cl)cc2)cc1 [TCMDC-138347]
The “% Inhibition” value of the first is higher: 35.48% for the first, 1.75% for the second.

First: CCCc1ccc(C2CCN(CCCCNC(=O)c3ccc(NC(=O)c4ccc(Cl)cc4)cc3)CC2)cc1 [TCMDC-138358]
Second: CCc1ccc(C2CCN(CCCCNC(=O)c3ccc(NC(=O)c4ccc(Cl)cc4)cc3)CC2)cc1 [TCMDC-138351]
The “% Inhibition” value of the first is higher: 87.46% for the first, 54.3% for the second.

Compared with `CCc1ccccc1N1CCN(CCCC(=O)c2ccc(NC(=O)c3ccc(Cl)cc3)cc2)CC1` [TCMDC-138230], `CCc1ccccc1N1CCN(CCCCNC(=O)c2ccc(NC(=O)c3ccc(Cl)cc3)cc2)CC1` [TCMDC-138192] is higher in “% Inhibition” value: -10.32% for the first, 63.87% for the second.

Going from `O=C(NCCCCN1CCN(c2cccc3ccccc23)CC1)c1ccc(NC(=O)c2ccc(Cl)cc2)cc1` [TCMDC-138514] to `C=CCc1ccc(C2CCN(CCCCNC(=O)c3ccc(NC(=O)c4ccc(Cl)cc4)cc3)CC2)cc1` [TCMDC-138355], the “% Inhibition” value rises from -0.4742% to 87.45%.

Going from `O=C(NCCCCN1CCC(c2ccc([N+](=O)[O-])cc2)CC1)c1ccc(NC(=O)c2ccc(Cl)cc2)cc1` [TCMDC-138350] to `O=C(NCCCCN1CCC(c2ccc(-c3ccco3)cc2)CC1)c1ccc(NC(=O)c2ccc(Cl)cc2)cc1` [TCMDC-138321], the “% Inhibition” value rises from 25.02% to 113.6%.

First: O=C(c1cncc(-c2ccccc2)c1)N(Cc1cncn1Cc1ccccc1F)CC1CC1 [TCMDC-132464]
Second: c1ccc(CN2CCC(Nc3ccc(-c4cn[nH]c4-c4ccccn4)nc3)CC2)cc1 [TCMDC-138750]
The “% Inhibition” value of the first is lower: 14.15% for the first, 73.03% for the second.

Going from `Cn1cc(C(=O)Nc2cccc(-c3cccc(-c4nc5ccccc5[nH]4)c3)c2)n(C)c1=O` [TCMDC-137135] to `O=C(O)C(F)(F)F.c1cc(CNCC2CCCO2)cc(-c2ccc(-c3nc4ccccc4[nH]3)s2)c1` (stereo not shown) [TCMDC-133107], the “% Inhibition” value rises from -5.62% to -4.99%.

First: Cc1cc(C)c(C(=O)Nc2n[nH]c3nnc(-c4cccc(F)c4F)cc23)c(C)c1 [TCMDC-141220]
Second: CC(=O)NCCNc1cc(N2CCc3ncnc(Nc4ccc(OCc5c(F)cccc5F)c(Cl)c4)c3C2)ncn1 [TCMDC-135455]
The “% Inhibition” value of the first is lower: 6.955% for the first, 38.09% for the second.

Compared with `Oc1cc(Nc2ccnc3cc(I)ccc23)ccc1F` [TCMDC-138379], `Fc1cccc(COc2ccc(Nc3ncnc4sc(C#C[C@H]5CCCN5)cc34)cc2F)c1` [TCMDC-134429] is higher in “% Inhibition” value: -46.78% for the first, -0.575% for the second.

Going from `OC(COc1ccccc1-c1nc2ccccc2o1)CN1CCCN(CCc2ccccc2)CC1` (stereo not shown) [TCMDC-141430] to `Cc1cc(F)ccc1-c1nc(NCC(O)CNCCc2ccccc2)nc2c1ccc(=O)n2-c1c(F)cccc1F` (stereo not shown) [TCMDC-141784], the “% Inhibition” value rises from 28.2% to 98.89%.

Compared with `COc1ccccc1N1CCN(Cc2c(NC(C)=O)sc(C)c2C)CC1` [TCMDC-124501], `COc1ccc(Cl)cc1N1CCN(CCCNC(=O)c2ccc(-c3nc4cc(Cl)c(F)cc4[nH]3)s2)CC1` [TCMDC-140102] is higher in “% Inhibition” value: -13.75% for the first, 7.975% for the second.

Compared with `Oc1ccccc1CNCC(O)c1cc(C(F)(F)F)cc(C(F)(F)F)c1` (stereo not shown) [TCMDC-140304], `O=C(N1CCN(c2cccc(C(F)(F)F)c2)CC1)C(Cl)(Cl)Cl` [TCMDC-125655] is higher in “% Inhibition” value: -68.09% for the first, -5.728% for the second.

First: COc1cc(C2=NN(S(=O)(=O)c3c(C)cc(C)cc3C)CCCC2)ccc1Cl [TCMDC-136217]
Second: CS(=O)(=O)CCNc1cc(N2CCc3ncnc(Nc4ccc(OCc5cccc(F)c5)c(Cl)c4)c3C2)ncn1 [TCMDC-135477]
The “% Inhibition” value of the first is lower: 20.4% for the first, 58.91% for the second.

Compared with `COc1ccc(-c2ccc(Nc3cccc(S(=O)(=O)CCN4CCC(CCN(C)C)CC4)c3)nc2)cn1` [TCMDC-134376], `CN(C)C1CCN(CC#Cc2cc3ncnc(Nc4ccc(OCc5cccc(F)c5)c(Cl)c4)c3s2)CC1` [TCMDC-138804] is lower in “% Inhibition” value: 26.53% for the first, 11.68% for the second.

Compared with `Fc1ccc2nc(-c3ccc(-c4ccc(CNCC5CCCO5)cc4)s3)[nH]c2c1` (stereo not shown) [TCMDC-133100], `Fc1cccc(COc2ccc(Nc3ncnc4ccc(C#C[C@H]5CCCN5)cc34)cc2Cl)c1` [TCMDC-135437] is higher in “% Inhibition” value: -65.64% for the first, -6.979% for the second.

First: C[C@@H](N)C#Cc1cc2c(Nc3ccc(OCc4cccc(F)c4)c(Cl)c3)ncnc2s1 [TCMDC-134655]
Second: CN(C)Cc1ccc(-c2cc3c(Nc4ccc(OCc5cccc(F)c5)c(Cl)c4)ncnc3s2)[nH]1 [TCMDC-135468]
The “% Inhibition” value of the first is higher: 18.43% for the first, 11.16% for the second.

First: CC(=O)NCCNc1nccc(N2CCc3ncnc(Nc4ccc(OCc5ccccn5)c(Cl)c4)c3C2)n1 [TCMDC-135447]
Second: CNCCNc1nccc(N2CCc3ncnc(Nc4ccc(OCc5cccc(F)c5)c(Cl)c4)c3C2)n1 [TCMDC-135478]
The “% Inhibition” value of the first is lower: 3.253% for the first, 99.42% for the second.

First: CCN(CC)CCCNc1nccc(N2CCc3ncnc(Nc4ccc(OCc5cccc(F)c5)c(Cl)c4)c3C2)n1 [TCMDC-135406]
Second: CN(C)CCNc1nccc(N2CCc3ncnc(Nc4ccc(OCc5cccc(F)c5)c(Cl)c4)c3C2)n1 [TCMDC-135405]
The “% Inhibition” value of the first is higher: 102.3% for the first, 71.57% for the second.

Going from `CN(C)Cc1ccc(-c2cc3ncnc(Nc4ccc(OCc5cccc(F)c5)c(Cl)c4)c3s2)[nH]1` [TCMDC-135507] to `CCN(CCS(C)(=O)=O)Cc1ccc(-c2ccc3ncnc(Nc4ccc(OCc5cccc(F)c5)c(Cl)c4)c3c2)o1` [TCMDC-138533], the “% Inhibition” value falls from 40.2% to -31.95%.

Compared with `NCCCNc1nccc(N2CCc3ncnc(Nc4ccc(OCc5cccc(F)c5)c(Cl)c4)c3C2)n1` [TCMDC-135456], `CS(=O)(=O)CCNc1nccc(N2CCc3ncnc(Nc4ccc(OCc5cccc(F)c5)c(Cl)c4)c3C2)n1` [TCMDC-135425] is lower in “% Inhibition” value: 85.39% for the first, 8.296% for the second.

Compared with `COc1ccc2nccc([C@@H](O)CN3CCC(NCc4cc5oc(=O)n(C)c5cc4F)CC3)c2c1` [TCMDC-141144], `c1ccc(C2CCN(Cc3ccc(-c4c[nH]c5nc(NC6CCCC6)ncc45)cc3)CC2)cc1` [TCMDC-133772] is lower in “% Inhibition” value: -1.57% for the first, -64.75% for the second.

Compared with `O=C(Nc1ccc(N2CCCCC2)c(Cl)c1)c1ncn[nH]1` [TCMDC-123528], `O=C(/C=C/c1ccc(Cl)c(Cl)c1)NC1C2CCC1CC(CN1CCC(c3c[nH]c4ccccc34)CC1)C2` (stereo not shown) [TCMDC-139811] is higher in “% Inhibition” value: 3.564% for the first, 36.93% for the second.

Going from `Cc1cc(F)ccc1-c1nc(NCCCN2CCCC2=O)nc2c1ccc(=O)n2-c1c(F)cccc1F` [TCMDC-141433] to `Cc1cc(F)ccc1-c1nc(NCCCNCCc2ccccc2)nc2c1ccc(=O)n2-c1c(F)cccc1F` [TCMDC-141804], the “% Inhibition” value rises from -74.9% to 83.84%.

— paper PMC4552634, “A New Set of Chemical Starting Points with Plasmodium falciparum Transmission-Blocking Potential for Antimalarial Drug Discovery” (PLoS ONE, 2015)
